Data published in PubChem BioAssay AID2685 (National Center for Advancing Translational Sciences (NCATS), 2010).
The whole screen tested about 320,000 compounds, of which about 2,100 (0.66%) were called active. Not shown: some 53% with an inconclusive outcome. The call rests on the fitted dose curve; in most records, active means well fitted inhibition curve with a large enough effect in the signal ratio, with a control signal flat (not every such curve was filed as active); inconclusive means small, poorly fitted or top-dose-only effect, or effect the other way, or a change in a side signal; inactive means flat fitted curve, though single readings scatter; the % refers to the signal ratio. What follows is part of a selection rich in actives, with near analogues and random picks from the rest.

assay: qHTS Assay for Lipid Storage Modulators in Drosophila S3 Cells; conditions: BODIPY lipid droplet fluorescence, 18-24 h, cells fed with added oleic acid; cell number change: measured here: cell count max response; series mostly up to 46.1 µM; lipid storage change, negative = inhibition: at the top concentration;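 on cell number change: cells counted by Cell Tracker Red CMTPX staining in the red channel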; on lipid storage change, negative = inhibition: on the % scale 0 is the no-effect control and ±100 the full control effect
Method in brief: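 Drosophila S3 cells loaded with oleic acid (400 uM, as added) and compounds at several concentrations; lipid droplets imaged by 488-nm laser-scanning cytometry, 500–530 nm intensity and object ratio to cell channel. Percent activity normalized to 20 uM Triacsin C.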
Potency means the concentration at half of the fitted maximal effect.

Compound | outcome | cell number change | lipid storage change, negative = inhibition | Potency
Nc1cc(N)nc(SCC(=O)N2CCCCC2)n1 | – | 2.45% | 6.72% (inactive) | –
CCOc1ccc(/C=N/NC(=O)c2cc3ccccc3cc2OC)cc1 | inactive | – | – | –
CCN1CCN(CC(O)COCCOc2ccc(Br)cc2)CC1 (centres undefined) | – | 4.7% | -7.14% (inactive) | –
CCOC(=O)CNC(=O)N1CCCC(C(=O)c2cc(C)c(OC)c(C)c2)C1 (centres undefined) | – | 16.3% | 16.2% (inactive) | –
CC(C)(C)C#CCn1c(/C=[N+](\[O-])C2CCCCC2)nc2ccccc21 | – | -20.4% | 24% (inactive) | –
N#C/C(=C\c1cccs1)C(=O)Nc1ccccn1 | – | 9.59% | -4.46% (inactive) | –
CCOc1ccc2c(c1)C(C)=CC(C)(C)N2S(=O)(=O)c1ccc(NC(C)=O)cc1 | – | -18.1% | – | 7.31 µM (active)
Cc1nc2ccccc2n1Cc1ccccc1 | inactive | -17% | – | –
COc1ccc(-n2nc(C(=O)NCC(=O)N3CCN(Cc4ccccc4)CC3)c3ccccc3c2=O)cc1 | – | 5.41% | – | 0.651 µM (active)
O=C(O)CCc1ccc(-c2ccc(F)cc2)n1Cc1ccco1 | inactive | -0.476% | – | –
O=C(Nc1ccnn1C1CCN(Cc2ccc(O)c(Cl)c2)CC1)C1CCCC1 | – | 6.1% | -0.76% (inactive) | –
CN(C)S(=O)(=O)Nc1cc(Cl)cc(Cl)c1 | – | -41.2% | – | 18.4 µM (active)
CCCCCCn1c(=O)c(C(=O)N/N=C/c2cccc(F)c2)c(O)c2ccccc21 | – | 5.21% | -4% (inactive) | –
c1ccc(CNc2nc(NCc3ccccc3)c3ccccc3n2)cc1 | – | -9.51% | – | 16.4 µM (active)
CCCC(=O)Nc1ccc(Cl)c(NC(=O)c2ccc([N+](=O)[O-])cc2Cl)c1 | – | 3.62% | 11.3% (inactive) | –
COc1ccc(S(N)(=O)=O)cc1-c1nnc2c3ccccc3c(C)nn12 | – | -15.7% | -0.656% (inactive) | –
Cn1c(N)c(C(=O)/C=C/c2ccccc2)c(=O)[nH]c1=O | inactive | 12.4% | – | –
CCOc1ccc(CNc2ccc(N3CCN(Cc4ccccc4)CC3)cc2)cc1 | – | – | – | 2.31 µM (active)
Cc1ccc2nsnc2c1NC(=O)c1ccc([N+](=O)[O-])o1 | – | 0.87% | – | 18.4 µM (active)
Oc1[nH]c2ccccc2c1N=Nc1ccc(C(F)(F)F)cn1 | – | -7.88% | -3.49% (inactive) | –
O=C(COC(=O)Cc1ccc(Br)cc1)NC1CCCCCC1 | – | -16.9% | -20.9% (inactive) | –
CCn1cc(CNC(=O)/C=C/c2ccc([N+](=O)[O-])cc2)cn1 | – | -8.84% | -8.69% (inactive) | –

Compound | outcome | cell number change | lipid storage change, negative = inhibition | Potency
COCCNC(=O)CN1CCC(NC(=O)c2ccco2)CC1 | – | -1.29% | 6.44% (inactive) | –
Cc1ccc(N(C(=O)CCC(=O)Nc2cc(C)on2)C(C(=O)NC2CCCC2)c2ccccc2)cc1 (centres undefined) | inactive | -13.1% | – | –
O=C(CSc1nnc(-c2ccncc2)n1CC1CCCO1)Nc1ccccc1Cl (centres undefined) | – | 2.31% | 6.87% (inactive) | –
CCC(CC)C(=O)NCCc1ccc(S(N)(=O)=O)cc1 | – | -8.96% | 0.195% (inactive) | –
COc1ccc(NC(C)=O)cc1NC(=O)c1ccc(Cl)cc1 | – | 11.7% | 0.28% (inactive) | –
CCCCC[n+]1ccn(C2=C([O-])c3ccccc3C(=O)/C2=N\S(=O)(=O)c2ccc(Br)cc2)c1 | inactive | – | – | –
CCCCNC(=O)C1CCN(S(=O)(=O)c2cnc[nH]2)CC1 | – | -1.76% | – | 18.4 µM (active)
CC1CCCCC1NC(=O)CSc1nc2ccccc2[nH]1 (centres undefined) | – | 3.6% | 5.65% (inactive) | –
CCc1cccc(NC(=O)C2CCCN(S(=O)(=O)c3ccc4[nH]c(=O)ccc4c3)C2)c1 (centres undefined) | inactive | 16% | – | –
CCN(CC)S(=O)(=O)c1ccc(S(=O)(=O)N(CC(=O)Nc2ccccc2)Cc2ccco2)cc1 | – | -12.6% | -6% (inactive) | –
CCOC(=O)c1sc(NC(=O)OC)c(C(=O)OC)c1C | – | 11.2% | -9.1% (inactive) | –
Cc1ccc(S(=O)(=O)Nc2ccc(-c3ccc4nncn4n3)cc2)cc1 | – | -22.1% | 7.13% (inactive) | –
O=C(NC1CCCCC1)c1ccc2c(c1)OCO2 | – | 1.32% | 3.69% (inactive) | –
COc1ccc(/C=N/n2cnc3c(sc(=S)n3-c3ccccc3)c2=O)cc1 | inactive | 19.1% | – | –
O=C1CC(c2ccccc2)CC(=NCCO)/C1=C(\O)CCCN1C(=O)c2ccccc2C1=O (centres undefined) | – | -9.46% | -0.796% (inactive) | –
COCCN(C(=O)c1ccccc1F)c1nnc(-c2ccc(OC)cc2)s1 | – | -15.3% | – | 18.4 µM (active)
COC(=O)c1ccc2c(=O)n(-c3ccccc3)c(=S)[nH]c2c1 | – | 5.89% | 11.6% (inactive) | –
CCOc1cc(-c2sc(Nc3ccccc3)n[n+]2-c2ccc(F)cc2)ccc1OC | – | 8.68% | -7.71% (inactive) | –
Nn1c(SCC(=O)NC2CCCCC2)nnc1-c1ccc(Cl)cc1 | – | 17.9% | -4.17% (inactive) | –
CCCn1c(NC(=O)c2ccc(C)cc2)nc2ccccc21 | inactive | – | – | –
CSc1ccccc1NC(=O)CN(c1cccc(C)c1)S(C)(=O)=O | – | -13.7% | 11.7% (inactive) | –
NC(=O)CS(=O)(=O)c1ccc(Cl)cc1 | – | 0.328% | -4.86% (inactive) | –
